ASK1 primary – ASK1 kinase inhibitors, primary screen, biochemical, AlphaScreen; Mitogen-activated protein kinase kinase kinase 5 (Homo sapiens), Q99683; AlphaScreen MKK6 phosphorylation by ASK1, luminescence; inhibition, % at 7.44 µM; actives 0.99% (n = 22,000); in the data active means inhibition above about 35%;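 further: 0% = median of compound wells and 100% = no enzyme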
ULK1 inh – ULK1 kinase inhibitors, primary screen, biochemical, AlphaScreen. Serine/threonine-protein kinase ULK1 (Homo sapiens), O75385. AlphaScreen Atg13 phosphorylation by ULK1, luminescence. inhibition, % at 5.96 µM. actives 1.9% (n = 30,000); in the data active means inhibition above about 43%;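 further: 0% = median of compound wells and 100% = no enzyme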
Target sequence (O75385 whole entry, looked up): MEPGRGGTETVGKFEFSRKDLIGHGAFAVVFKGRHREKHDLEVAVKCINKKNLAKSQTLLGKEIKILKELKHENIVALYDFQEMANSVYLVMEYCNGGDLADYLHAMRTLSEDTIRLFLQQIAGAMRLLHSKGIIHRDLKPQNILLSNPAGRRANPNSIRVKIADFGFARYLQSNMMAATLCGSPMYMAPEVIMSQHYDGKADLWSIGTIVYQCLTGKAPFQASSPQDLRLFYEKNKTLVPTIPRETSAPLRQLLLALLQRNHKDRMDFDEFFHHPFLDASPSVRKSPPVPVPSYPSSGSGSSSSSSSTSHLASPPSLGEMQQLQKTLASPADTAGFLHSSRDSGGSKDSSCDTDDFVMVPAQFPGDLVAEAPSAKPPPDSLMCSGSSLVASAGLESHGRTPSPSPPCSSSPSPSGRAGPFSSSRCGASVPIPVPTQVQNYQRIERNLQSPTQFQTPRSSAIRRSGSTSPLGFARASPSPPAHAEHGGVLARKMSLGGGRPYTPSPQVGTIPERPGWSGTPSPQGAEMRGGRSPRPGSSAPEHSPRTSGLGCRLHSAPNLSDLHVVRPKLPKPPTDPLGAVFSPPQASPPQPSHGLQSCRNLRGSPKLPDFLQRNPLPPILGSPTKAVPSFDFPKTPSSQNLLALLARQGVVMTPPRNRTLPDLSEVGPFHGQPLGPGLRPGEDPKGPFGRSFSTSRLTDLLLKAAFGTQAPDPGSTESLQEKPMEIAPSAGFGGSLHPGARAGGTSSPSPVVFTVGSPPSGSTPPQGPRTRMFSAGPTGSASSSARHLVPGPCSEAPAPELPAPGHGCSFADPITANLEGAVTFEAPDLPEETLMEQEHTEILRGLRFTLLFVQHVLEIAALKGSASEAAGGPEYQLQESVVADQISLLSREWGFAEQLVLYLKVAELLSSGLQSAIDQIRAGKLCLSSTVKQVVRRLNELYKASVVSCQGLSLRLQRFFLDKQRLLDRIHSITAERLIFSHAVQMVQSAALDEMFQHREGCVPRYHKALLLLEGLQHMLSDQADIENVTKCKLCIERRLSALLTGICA
* marks the source's active call; other numbers are inactive results; · = not tested or not shown; ! = not active in a repeat. Sampled rows, rich in hits. Any-hit rate of the full collection: about 2.4%.

SMILES	ASK1 primary	ULK1 inh
CCCNc1nc(Nc2nc3ccccc3n2C)nc2c1ncn2CCN1CCCC1=O	-13.9	0.7
CC(=O)c1cccc(-c2nc3ncnc(N)c3[nH]2)c1	9.1	14.5
NC(=O)c1ccccc1Nc1ccnc(Nc2ccc(N3CCOCC3)cc2)c1	8.7	9.6
COc1cccc(CNC(=O)c2c(C)nc3ccc(-c4ccc5nc(C)c(C(=O)NCc6cccc(OC)c6)n5c4)cn23)c1	41.9*	7.6
N#C/C(=C\c1cccc([N+](=O)[O-])c1)C(=O)Nc1ccc([N+](=O)[O-])cc1Br	·	45.0*
CC(C)N(CCNc1nc(-c2ccc(C(=O)N3CCN(C)CC3)cc2)nc2c1ncn2-c1ccsc1)C(C)C	-2.4	0.7
COc1ccc(CCNc2nc(NCc3cccnc3)nc3c2ncn3CCN2CCCC2=O)cc1	-7.8	-12.0
Cc1cc(NCCOc2ccccc2)nc(-c2ccccc2)n1	-15.9	-22.0
CNC(=O)c1ccccc1Nc1cc(Nc2ccc3[nH]nc(C4=CCNCC4)c3c2)ncc1C(F)(F)F	-8.5	-19.6
COc1cc2nc(NCc3cccnc3)nc(Nc3ccc(N4CCOCC4)cc3)c2cc1OC	20.9	17.2
COc1cc(C(=O)NS(=O)(=O)c2ccccc2C)ccc1Cc1cn(C)c2ccc(NC(=O)OC3CCCC3)cc12	·	65.4*
CCCNC(=O)c1csc(Nc2cc(OC)c(OC)c(OC)c2)n1	9.2	14.3
Oc1ccc(Br)cc1/C=N/N/C(=N/c1ccccn1)c1ccccn1	·	-2.4
Cn1nccc1Nc1ncc(C(=O)Nc2ccc(N3CCOCC3)cc2)s1	-9.3	-8.9
Cc1ncn(-c2ccc(Nc3nccc(-c4cc(C#N)cc(N5CCC(O)C5)c4)n3)cc2)n1 (centres undefined)	12.6	10.1
Nc1cc(Nc2ccc(C(F)(F)F)cc2)ncn1	8.2	-3.6
CCCNc1cc(C)nc(N2CCN(Cc3ccc4c(c3)OCO4)CC2)n1	11.4	11.3
Oc1ccc(CCNc2nc(N3CCN(Cc4ccc5c(c4)OCO5)CC3)nc3c2ncn3C2CCCCC2)cc1	34.5	27.5
Cn1c(Nc2cccc(C(=O)NCc3nc4ccccc4[nH]3)n2)nc2ccccc21	-1.5	-2.3
Cc1cc2c(C(C)C)c(O)c(O)c(C=O)c2c(O)c1-c1c(C)cc2c(C(C)C)c(O)c(O)c(C=O)c2c1O	·	57.3*
O=C(NC1CC1)c1cccc(NS(=O)(=O)c2ccc(-c3ncnc4[nH]ccc34)cc2)c1	7.8	43.5*
CNC(=O)c1ccccc1Nc1cc(Nc2ccc(C(=O)N(C)C)cn2)ncc1C(F)(F)F	-7.8	88.9*
CCN(CC)C(=O)C1CCCN(c2nc3c(NCCN4CCOCC4)ncnc3n2C(C)C)C1 (centres undefined)	-10.0	-0.4
CC(=O)c1cccc(-c2nc(Nc3ccccc3)c3ncn(C(C)C)c3n2)c1	-16.2	46.2*
Cc1[nH]ncc1-c1ccc(NC(=O)C2COc3ccc(F)cc3C2)c(SCCC(=O)N(C)C)c1 (centres undefined)	-14.4	15.1
SMILES	ASK1 primary	ULK1 inh
CNC(=O)c1ccccc1Nc1cc(Nc2ccc(OC3CCN(C)CC3)cc2OC)ncc1C(F)(F)F	10.0	94.8*
FC(F)(F)c1ccc(Cn2cnc3c(Nc4ccccc4)nc(NC4CCN(Cc5ccccc5)CC4)nc32)cc1	2.9	-3.6
Cn1cc(C(=O)N2CCCC2)c2[nH]c(=O)n(-c3ccc(F)cc3)c(=O)c21	·	2.5
NC(=O)c1ccccc1Nc1ccnc(Nc2ccc(N3CCNCC3)cc2)c1	0.3	48.3*
CC(=O)Nc1ccc(Nc2nc(Nc3cnccn3)nc3c2ncn3Cc2ccc(C(F)(F)F)cc2)cc1	28.7	12.4
CC(C)n1cnc2c(NCCN3CCOCC3)nc(-c3ccc(C(=O)NC4CC4)cc3)nc21	-7.3	-11.1
Fc1cc(-c2ccnc(Nc3cccc(CN4CCOCC4)c3)n2)cc(N2CCOCC2)c1	17.1	38.2
O=C(Nc1ccc(-c2ccncc2)cc1)C1COc2ccccc2O1 (centres undefined)	14.0	-6.8
C=C(C)Cn1c(COc2ccc(C)cc2)n[nH]c1=S	·	3.4
Cc1ncn(-c2ccc(Nc3ncc4cccc(-c5nccs5)c4n3)cc2)n1	11.5	50.2*
Fc1cc(-c2nc(Nc3cccc(CN4CCCC4)c3)ncc2F)cc(N2CCOCC2)c1	11.5	70.0*
O=C(Nc1ccc(N2CCOCC2)cc1)c1cc(NCCCN2CCCC2=O)nc2ccccc12	-9.5	51.5*
Cn1cc(-c2ccc3cnc(Nc4ccc(N5CCOCC5)cc4)nc3c2)cn1	18.6	84.0*
O=C(Nc1ccc(N2CCOCC2)cc1)c1cnc(NCCN2CCOCC2)s1	-0.6	0.4
COc1cc(N2CCOCC2)ccc1Nc1cc(Nc2cccc3c2C(=O)N(C)C3)c(C(F)(F)F)cn1	-0.6	15.6
c1cc(-c2ccc3cnc(Nc4ccc(-n5cnc(N6CCOCC6)n5)cc4)nc3c2)ccn1	5.3	12.0
CCN(CC)C(=O)C1CCCN(c2nc(Nc3ccc(N4CCOCC4)cc3)c3ncn(CCN4CCCC4=O)c3n2)C1 (centres undefined)	2.8	1.5
Cc1ncn(-c2ccc(Nc3nccc(-c4ccc(N5CCCC(O)C5)c(C#N)c4)n3)cc2)n1 (centres undefined)	-7.5	79.5*
COc1cc(N2CCOCC2)ccc1Nc1cc(Nc2ccccc2C(=O)N(C)C)c(C(F)(F)F)cn1	6.6	74.2*
COc1ccc(CCNc2nc(Nc3ccc4ncccc4c3)ncc2C)cc1	-4.2	32.1
C[C@H](O)C(=O)N1CCN(C(=O)c2cnccc2Nc2ccc(Cl)c(F)c2)CC1	23.3	-0.1
Cc1ncn(-c2ccc(Nc3ncc4cccc(-c5cccc6c5ccn6C)c4n3)cc2)n1	-4.7	-4.7
COc1cc(Nc2nc(Nc3ncccn3)ncc2C)cc(OC)c1OC	-5.2	28.9
Cc1cnc(Nc2cccc(N3CCOCC3)c2)cc1Nc1ccccc1C(N)=O	-3.9	82.0*
CN1CC[C@H](Oc2ncccc2C(=O)Nc2ccc3[nH]ncc3c2)C1	-4.7	7.8
SMILES	ASK1 primary	ULK1 inh
CNC(=O)c1cc(N2CCOCC2)ccc1Nc1cc(Nc2ccc3c(c2)CC(=O)N3)ncc1C(F)(F)F	-0.1	82.4*
N#Cc1cc(-c2ccnc(Nc3ccc(N4CCOCC4)cc3)n2)cc(N2CCOCC2)c1	31.0	3.1
COc1ccccc1-n1ncc2c(=O)[nH]c(SCc3ccccc3C)nc21	·	3.3
O=C(Nc1ccc(-c2cn[nH]c2)cc1)C1COc2ccccc2O1 (centres undefined)	11.8	-2.1
CCCNc1nc(Nc2ccccn2)nc2c1ncn2C1CCCCC1	-0.6	-5.2
Cc1nc(C)n(-c2ccc(Nc3ncc4ccc(-c5cn[nH]c5)cc4n3)cc2)n1	-41.1	36.0
CC(=O)Nc1ccc(NC(=O)c2cccc(Nc3ccc(-n4ccnc4)cc3)n2)cc1	-1.7	16.2
CCCNc1nc(Nc2ccc(N3CCOCC3)cc2)ncc1C	16.4	8.7
C#C[C@]1(O)CC[C@H]2[C@@H]3CCc4cc(OC)ccc4[C@H]3CCC21C (some centres undefined)	·	-11.0
CN1CCN(c2ccc(Nc3cc(Nc4ccccc4C(N)=O)ccn3)cc2)CC1	7.3	39.7
Cc1cnc(-c2ccc(N3CCOCC3)nc2)nc1Nc1ccccc1	0.1	43.9*
Cc1cc(NCCO)nc(Nc2cccc(N(C)C)c2)n1	6.4	-17.9
COc1ccc(CCNc2cc(C)nc(N3CCN(Cc4ccc5c(c4)OCO5)CC3)n2)cc1	15.2	-26.6
c1ccc(CN2CCC(Nc3nc(Nc4ccc(N5CCOCC5)cc4)nc4c3ncn4-c3ccccc3)CC2)cc1	32.2	7.0
OCCNc1ncnc2nc(N3CCC(N4CCOCC4)CC3)[nH]c12	-8.0	-7.5
